Measurements: article PMC5540273 (PLoS ONE, 2017)

Experiments:
ADCK3 = system: T1, ADCK3
T1 construct: gene CABC1

AMPK-alpha1 = system: T2, AMPK-alpha1
T2 construct: gene PRKAA1

ARK5 = system: T3, ARK5
T3 construct: gene NUAK1

ASK1 = system: T4, ASK1
T4 construct: gene MAP3K5

ASK2 = system: T5, ASK2
T5 construct: gene MAP3K6
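Also: kd values determined as follow-up on hits from a single-replicate KINOMEscan panel screen.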

## COc1ccccc1-c1ccc2c(NC(=O)C3CC3)n[nH]c2n1 [SB-711239]
ABL1-phosphorylated
  Kd: > 10 µM

## O=C1NC(=O)C(N2CCc3ccccc32)=C1c1ccccc1Cl [SB-373598]
ABL1-phosphorylated
  Kd: > 10 µM

## COc1ccc(C2=C(Nc3cccc(C(=O)O)c3)C(=O)NC2=O)cc1 [SB-390765]
ACVR1
  Kd: > 10 µM

## Cn1ccc2ncnc(Oc3cccc(C(=O)Nc4ccccc4)c3)c21
ACVR1
  Kd: > 10 µM

## COc1cccc(NC(=O)NC2CCN(c3ccnc(Nc4ccc(F)cc4)n3)C2)c1 (stereo not shown) [GSK1379721]
ACVR2A
  Kd: > 10 µM

## CC1=C(C(=O)Nc2cc3cn[nH]c3cc2F)C(c2ccc(C(F)(F)F)cc2)CC(=O)N1 (stereo not shown) [GSK429286]
ACVR2A
  Kd: > 10 µM

## NC(=O)c1nnc2ccccc2c1N
ADCK3
  Kd: > 10 µM

## Cc1c(O)cccc1Nc1ccnc2ccc(C(F)(F)F)cc12.Cl [GW466413]
ADCK4
  Kd: 0.51 µM

## Cc1cc(N2Cc3ccccc3C2)nc(Nc2ccc(S(=O)(=O)N3CCOCC3)cc2)n1.Cl [GSK1669917]
AKT1
  Kd: > 10 µM

## CCCc1ccc(S(=O)(=O)NC2CCN(c3ccnc(Nc4ccc(F)cc4)n3)C2)cc1 (stereo not shown) [GSK1379715]
AKT2
  Kd: > 10 µM

## CS(=O)(=O)c1ccc(-c2nc3n(c2-c2ccncc2)CCC3)cc1 [SKF-105942]
AKT2
  Kd: > 10 µM

## Cc1c(Cn2ccn3c(=O)cc(N4CCOCC4)nc23)cccc1C(F)(F)F [GSK2289044]
AKT3
  Kd: > 10 µM

## Nc1nc(-c2nccs2)c(-c2ccnc3ccccc23)s1 [GW693542]
AKT3
  Kd: > 10 µM

## Cc1nnc(-c2ccc3occ(-c4ccc(S(C)=O)cc4)c3c2)[nH]1 (stereo not shown)
AMPK-alpha1
  Kd: > 10 µM

## Cc1ccc(-c2cc(-c3c[nH]nc3-c3ccccn3)ccn2)cc1 [GW684088]
ARK5
  Kd: > 10 µM

## CC(C)(C)c1ccc(C(=O)Nc2cn3cc(Cl)ccc3n2)cc1
ASK1
  Kd: 1.5 µM

## CC(C)(C)c1ccc(C(=O)Nc2cn3cc(-c4cccnc4)ccc3n2)cc1
ASK1
  Kd: 0.064 µM

## CSc1nn2c(=O)cc(N3CCOCC3)nc2n1Cc1cccc(C(F)(F)F)c1C [GSK2363608]
ASK2
  Kd: > 10 µM

## O=c1cc(N2CCOCC2)nc2n(Cc3cccc(Cl)c3Cl)ccn12 [GSK2286295]
AXL
  Kd: > 10 µM
